# Experimental data as given in article PMC5540273 (PLoS ONE, 2017).
# Assays:
# Conditions in all cases: concentration: 1 μM, replicates: in singlicate; n = 1
# [1] = test system: STK36
# [2] = test system: STK39
# [3] = test system: SYK
# [4] = test system: SgK110
# [5] = test system: T1, TAK1
# T1 construct: gene MAP3K7
# [6] = test system: TAOK1
# [7] = test system: TAOK2
# [8] = test system: TAOK3
# [9] = test system: TBK1
# [10] = test system: TEC
# [11] = test system: TESK1
# [12] = test system: TGFBR1
# [13] = test system: TGFBR2
# [14] = test system: TIE1
# [15] = test system: T2, TIE2
# T2 construct: gene TEK
# [16] = test system: TLK1
# [17] = test system: TLK2
# [18] = test system: TNIK
# [19] = test system: TNK1
# [20] = test system: TNK2
# 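Note: KINOMEscan kinase panel screen.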
SMILES,%Inh [1] [%],%Inh [2] [%],%Inh [3] [%],%Inh [4] [%],%Inh [5] [%],%Inh [6] [%],%Inh [7] [%],%Inh [8] [%],%Inh [9] [%],%Inh [10] [%],%Inh [11] [%],%Inh [12] [%],%Inh [13] [%],%Inh [14] [%],%Inh [15] [%],%Inh [16] [%],%Inh [17] [%],%Inh [18] [%],%Inh [19] [%],%Inh [20] [%]
CN1CCN(Cc2ccc(NC(=O)Nc3ccc(N(C)c4ccnc(Nc5ccc(CS(C)(=O)=O)cc5)n4)cc3)cc2)CC1.Cl [GW827654],49,36,84,0,89,13,0,0,30,9,0,25,81,96.9,80,25,0,90.9,20,97.7
CN(c1ccc(F)c(NC(=O)c2cccc(OC(C)(C)C#N)c2Cl)c1)c1ccc2nc(NC(=O)C3CC3)sc2n1,3,12,0,0,19,49,0,0,7,6,6,3,0,67,0,2,0,95.6,42,0
COc1cccc(NC(=O)NCCNc2ccnc(Nc3ccc(F)cc3)n2)c1 [GSK1379879],0,1,20,0,0,0,0,0,13,0,40,26,0,1,0,0,0,0,0,9
Cc1ccc(O)cc1Nc1ccnc2cc(-c3ccc(CN4CCCCC4)o3)ccc12 [GW557777],0,0,69,0,35,0,0,0,0,21,0,47,98,61,57,23,5,24,0,26
Cc1ccc(NC(=O)c2ccc(Cl)c(Cl)c2)cc1-c1ccc(C(=O)Nc2ccncc2)cc1 [GSK1398460],0,0,21,4,12,0,0,0,23,15,29,0,0,0,0,8,6,0,29,19
Nc1ncnc2scc(-c3ccc(NC(=O)Cc4cc(F)ccc4F)cc3)c12.O=C(O)C(F)(F)F [SB-731254-M],0,8,0,11,22,11,3,0,30,1,51,4,20,98.7,77,11,1,27,44,2
COc1cc(Nc2nccc(N3CCC(NS(=O)(=O)c4ccc(NC(C)=O)cc4)CC3)n2)cc(OC)c1OC [GSK1379825],62,0,37,0,0,0,0,0,26,0,71,61,0,63,63,0,0,22,6,76
CCn1cnc2c(NCc3ccccc3)ncnc21 [SKF-96418],0,16,0,0,0,0,27,0,17,0,15,25,0,0,0,0,1,0,2,0
COc1cc(Nc2nccc(N3CCC(NC(=O)Nc4ccc5c(c4)OCO5)C3)n2)cc(OC)c1OC (stereo not shown) [GSK1379766],0,9,39,0,0,0,0,0,33,6,22,22,0,42,0,0,0,0,20,9
CS(=O)(=O)c1cccc(CNc2nc(Nc3ccc4c(c3)CCC(=O)N4)ncc2C(F)(F)F)c1,0,0,75,0,68,0,21,0,89,0,0,2,0,57,30,0,0,90.1,73,0
O=C(O)C(F)(F)F.O=c1[nH]ccc2nc(N[C@@H]3CCNC3)nc(Nc3cc(Cl)cc(Cl)c3)c12 [GSK2188764],17,75,84,3,99.1,34,3,18,54,0,8,25,0,0,0,62,73,96.5,41,4
COc1cccc(-c2nc(-c3ccccc3)[nH]c2-c2ccncc2)c1 [SB-610250],30,19,23,20,0,0,0,0,0,4,22,17,5,0,0,0,0,0,0,8
Nc1ncc(-c2cn[nH]c2)c2scc(-c3ccc4c(c3)CCN4C(=O)Cc3ccccc3)c12 [GSK2593067],0,0,25,0,0,0,0,0,1,4,59,0,0,97.4,83,0,0,69,45,79
COC(=O)Nc1nc2ccc(Oc3ccc(NC(=O)Nc4cc(C(F)(F)F)ccc4F)cc3)cc2[nH]1.Cl [GW654607],0,13,29,55,94.7,0,0,6,0,0,0,0,7,97.7,99.7,7,4,5,48,12
Cc1nn2c(=O)cc(N3CCO[C@H](C)C3)nc2n1Cc1cccc(Cl)c1Cl [GSK2373693],0,5,19,0,0,0,0,3,0,2,20,0,8,15,2,0,0,0,0,10
Fc1cc(Cl)ccc1Nc1ccnc2cc(-c3ccc(CN4CCOCC4)o3)ccc12 [GW560109],0,10,16,3,0,0,0,0,0,76,13,0,83,13,8,0,0,53,81,82
Cc1cc(-c2ccnc(Nc3cccc(C#N)c3)n2)cc(C)c1O [GSK1440913],38,8,83,0,54,77,22,42,35,19,47,0,0,74,0,16,0,68,0,18
Cl.N#CCc1ccc(Nc2nccc(Nc3ccc(Oc4ccccc4)cc3)n2)cc1 [GW639905],0,10,5,6,0,0,7,0,6,75,56,0,8,2,9,0,0,0,59,26
NCCC(NC(=O)c1cc(Br)c(-c2ccnc3[nH]ccc23)s1)c1ccccc1.O=C(O)C(F)(F)F.O=C(O)C(F)(F)F (stereo not shown) [GSK1307810],0,5,18,70,51,48,10,0,5,0,6,3,0,73,0,23,0,52,0,9
COc1cc(Nc2ccnc3cc(-c4ccncc4)ccc23)cc(OC)c1OC.Cl [GW494610],9,11,0,0,0,0,0,0,0,5,73,63,59,19,15,0,0,89,40,28
